Test results published in PubChem BioAssay.
“And” between values parts separate entries of the source, which are not always exact repeats. Equal entries are not always repeated. For some of these results: Entries with a potency or affinity are not part of this list. The source made the active and inactive calls. Cut-off read from the data, not from the text of the source, unless noted: active = parasite load remaining mostly below about 12% (no sharp cut-off); inactive = mostly above about 10%.

How the values were obtained:
[1] = blockers of polyQ-driven CASP3 activation – cell-based (AID 1583); details: polyglutamine-induced caspase-3 activation, cell assay; stronger effect = higher value;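 tested at 10 µM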
[2] = yeast 75Q aggregation reduction – 75Q-TubU reporter (AID 1593); details: Yeast 75Q polyglutamine aggregation reporter
[3] = restoration of touch response, mutant HTT neurons – whole organism, C. elegans mechanosensory neurons, N-terminal huntingtin (AID 1599); details: C. elegans polyQ-huntingtin mechanosensory neurons, stronger effect = higher value
[4] = blockers of cytochrome c efflux from mitochondria – biochemical, purified mitochondria (AID 1603); details: stronger effect = lower value;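 note: mouse liver mitochondria challenged with calcium chloride; signal normalized to the plate average as 100%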
[5] = polyglutamine aggregate formation blockers (AID 1604); details: polyglutamine-induced protein aggregation inhibition assay; stronger effect = higher value; tested at 2.5 µM
[6] = glutamate transport activators, MN-1 cells, MN-1 cell line (AID 1612); details: MN-1 motor neuron cells, stronger effect = higher value;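 note: tested at 1 µM final; 0% = mean of DMSO vehicle wells on each plate; positive means more glutamate uptake than control and negative means less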
[7] = GFP-Q80 aggregate reduction, neuronal-like cells, cell-based, NGF-treated PC12, GFPQ80 (AID 1614); details: PC12 NGF-treated GFP-polyQ80 inclusion reduction;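 note: lower means fewer inclusions and 0 means no inclusions at all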
[8] = 75Q-TubH aggregate inhibition, S. cerevisiae, yeast (AID 1616); details: S. cerevisiae 75Q-TubH polyglutamine aggregation suppression; stronger effect = higher value
[9] = P. berghei load reduction in hepatocytes – cell-based, HepG2, luciferase luminescence, HepG2 viability, primary screen (AID 624349);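 note: 100% = mean of DMSO negative control wells on the same plate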; details: P. berghei liver stage in HepG2, luciferase luminescence, concentration not given here; parasite load remaining: stronger effect = lower value; viability: measured here: HepG2 viability without parasites
[10] = EMT-state selective cytotoxicity in co-culture – imaging, PC-3E GFP, TEM4-18 mCherry, primary screen (AID 1345086;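 active = compounds killing one labelled cell type while sparing the other, by normalised counts and ratio limits, not self-fluorescent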;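 for all read-outs here: cells exposed to compound for 72 h before imaging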;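 for red/green cell ratio (normalised): normalised mesenchymal count divided by normalised epithelial count so high means epithelial killing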); details: PC-3E GFP / TEM4-18 mCherry co-culture, imaging cell counts, at 1 µM; for red/green cell ratio (normalised): actives lie on both sides, counts scaled to control wells, 1 = unselective
[11] = viability loss with induced miR-34 in A549 – imaging, A549 dox-inducible miR-34, nuclei and caspase counts, primary screen (AID 1347080;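 active = compounds whose cell count with miR-34 switched on is under 0.7 times the count with it off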); details: A549 miR-34 inducible, Hoechst nuclei count, 48 h
[12] = measured here: epithelial PC-3E GFP cell survival
[13] = measured here: mesenchymal TEM4-18 mCherry cell survival
[14] = stronger effect = lower value, cell number ratio, induced over uninduced
[15] = measured here: relative caspase fold change +Dox/-Dox
[16] = measured here: total cells with miR-34 induction, stronger effect = lower value
[17] = measured here: total cells without miR-34 induction

| SMILES | inhibition [1] [%] | score [2] | rescue above control [3] | cytochrome c release ratio [4] | inhibition of aggregation [5] [%] | glutamate uptake change [6] [%] | inclusion score [7] | aggregation suppression score [8] | parasite load remaining [9] | viability [9] | red/green cell ratio (normalised) [10] | normalised cell number [10, 12] | normalised cell number [10, 13] | fold change [11, 14] | fold change [11, 15] | cell count [11, 16] | cell count [11, 17] |
| --- | --- | --- | --- | --- | --- | --- | --- | --- | --- | --- | --- | --- | --- | --- | --- | --- | --- |
| CC(COc1ccccc1)NC(C)[C@H](O)c1ccc(O)cc1 (stereo not given in full) | -10.5 | 1.07 | -0.43 | 0.93 | 67.5 | 5.98 | 2 | 0.981 | 58.3% (inactive) | 72.5% and 101% | 1.11 (inactive) | 1.16 | 1.29 | 0.796 (inactive) | 1.19 | 10800 | 13600 |
| CCCC1O[C@@H]2CC3C4CCC5=CC(=O)C=CC5(C)C4[C@@H](O)CC3(C)[C@]2(C(=O)CO)O1 (stereo not given in full) | 18.7 | 1.33 | -3.37 | 1.5 | 69.2 | -4.39 | 2 | 1.53 | 34.5% (inactive) and 13.1% (inactive) | 88.8% | 1.29 (inactive) | 0.99 | 1.27 | 0.872 (inactive) | 1.29 | 6800 | 7800 |
| C[C@]12CCC(=O)C=C1CCC1C2[C@@H](O)C[C@@]2(C)C1CC[C@]2(O)C(=O)COC(=O)CCC(=O)O (stereo not given in full) | 7.51 | 1.55 | -3.62 | 1.58 | 37.2 | -0.65 | 2 | 1.36 | 137% (inactive) and 66.7% (inactive) | 78.6% and 93.3% | 1.43 (inactive) | 0.86 | 1.23 | 0.766 (inactive) | 0.842 | 7240 | 9450 |
| CN1C2CC[C@@H]1CC(OC(=O)[C@H](CO)c1ccccc1)C2 (stereo not given in full) | 10 | 1.23 | 0.71 | 1.28 | 89.7 | -13.3 | 2 | 1.46 | 85.7% (inactive) and 75.8% (inactive) | 72.7% and 94.9% | 0.96 (inactive) | 1.11 | 1.07 | 0.837 (inactive) | 0.536 | 10500 | 12600 |
| C=C[C@@]1(C)CC(=O)[C@@]2(O)[C@](C)(O1)[C@@H](OC(C)=O)[C@@H](O)C1C(C)(C)CC[C@H](O)[C@@]12C (stereo not given in full) | 4.06 | 1.39 | 0.33 | 0.91 | 15.4 | 15.8 | 1 | 1.2 | 150% (inactive) and 45.5% (inactive) | 93.3% and 96.7% | 1 (inactive) | 1.25 | 1.26 | 0.888 (inactive) | 3.59 | 11900 | 13400 |
| CN[C@@H]1C(OC2[C@H](O[C@H]3[C@H](O)[C@@H](O)[C@H](N=C(N)N)[C@@H](O)[C@@H]3N=C(N)N)OC(C)[C@]2(O)CO)OC(CO)C(O)C1O (stereo not given in full) | -7.45 | 1.24 | 1.04 | 0.93 | 82.2 | -1.61 | 2 | 1.17 | 87.5% (inactive) and 63.1% (inactive) | 69.8% and 93.3% | 1.34 (inactive) | 1.05 | 1.41 | 0.819 (inactive) | 1.34 | 10800 | 13200 |
| C#C[C@]1(O)CCC2C3CCC4=CC(=O)CC[C@@H]4C3CC[C@@]21C (stereo not given in full) | -3.25 | 0.94 | 10.4 | 1.47 | 89.7 | -5.05 | 2 | 0.524 | 118% (inactive) and 51.8% (inactive) | 71.2% and 90% | 0.86 (inactive) | 1.29 | 1.11 | 0.914 (inactive) | 1.55 | 10400 | 11300 |
| C[C@H]1CC2C([C@@H](O)C[C@@]3(C)C2CC[C@]3(O)C(=O)CO)[C@@]2(C)C=CC(=O)C=C12 (stereo not given in full) | 13.3 | 1.06 | -2 | 0.64 | 83.1 | 14.1 | 2 | 1.35 | 110% (inactive) and 67.7% (inactive) | 78.4% and 89.4% | 1.21 (inactive) | 1.36 | 1.64 | 0.922 (inactive) | 1.43 | 7440 | 8070 |
| C[C@@H]1CC2C3C[C@H](F)C4=CC(=O)C=C[C@]4(C)[C@@]3(F)[C@@H](O)C[C@]2(C)[C@@]1(O)C(=O)CO (stereo not given in full) | 14.1 | 1.53 | 11.3 | 1.19 | 57.7 | 16.9 | 2 | 0.927 | 21.3% (inactive) | 92.2% | 1.15 (inactive) | 1.15 | 1.33 | 0.92 (inactive) | 1.86 | 7830 | 8520 |
| CCN1CCN(C(=O)NC(C(=O)N[C@@H]2C(=O)N3[C@@H]2SC(C)(C)[C@@H]3C(=O)O)c2ccccc2)C(=O)C1=O (stereo not given in full) | -12.4 | 1.33 | 11.4 | 1 | 57.7 | 3.02 | 2 | 1.27 | 83.4% (inactive) and 122% (inactive) | 73% and 103% | 1.25 (inactive) | 0.93 | 1.17 | 0.831 (inactive) | 1.11 | 10100 | 12200 |
| NC(=O)c1cc[n+](CC2=C(C(=O)O)N3C(=O)C(NC(=O)C(c4ccccc4)S(=O)(=O)[O-])C3SC2)cc1 (stereo not given) | -4.99 | 0.99 | -3.36 | 0.92 | 24.1 | -27.4 | 2 | 1.42 | 51% (inactive) | 86.8% | 0.99 (inactive) | 1.08 | 1.07 | 0.877 (inactive) | 3.65 | 11600 | 13200 |
| CCN1CCN(C(=O)NC(C(=O)NC2C(=O)N3C(C(=O)O)=C(CSc4nnnn4C)CSC23)c2ccc(O)cc2)C(=O)C1=O (stereo not given) | 16.1 | 1.1 | -10 | 0.84 | 50.2 | 15.1 | 2 | 1.47 | 146% (inactive) and 45.3% (inactive) | 72.7% and 103% | 1.23 (inactive) | 0.99 | 1.22 | 0.914 (inactive) | 3.35 | 12000 | 13100 |
| CN1C2CC(OC(=O)[C@H](CO)c3ccccc3)C[C@H]1[C@H]1OC21 (stereo not given in full) | 15.1 | 1.26 | 6.9 | 1.03 | 58.7 | 1.71 | 2 | 1.18 | 98.3% (inactive) and 40.5% (inactive) | 76.7% and 88.6% | 0.76 (inactive) | 1.11 | 0.84 | 0.977 (inactive) | 3.37 | 11400 | 11600 |
| NC(N)=Nc1nc(CSCC/C(N)=N\S(N)(=O)=O)cs1 | -15 | 1.36 | -0.31 | 1.43 | 82 | -4.06 | 1 | 1.04 | 106% (inactive) and 35.6% (inactive) | 69.4% and 84.3% | 1.13 (inactive) | 0.95 | 1.07 | 0.887 (inactive) | 1.64 | 11500 | 12900 |
| CO/N=C(/C(=O)NC1C(=O)N2C(C(=O)O)=C(COC(N)=O)CSC12)c1ccco1 (stereo not given) | 8.13 | 1.48 | -9.55 | 1.1 | 28.8 | 14.5 | 2 | 1.29 | 180% (inactive) and 36.7% (inactive) | 72.5% and 86.1% | 0.94 (inactive) | 1.04 | 0.97 | 0.899 (inactive) | 3.3 | 11600 | 12900 |
| CCC(=O)OCC(=O)C1(OC(=O)CC)C(C)CC2C3CCC4=CC(=O)C=CC4(C)C3(Cl)C(O)CC21C (stereo not given) | -26 | 0.15 | -4.19 | 1.11 | 41.7 | 23.7 | 2 | 1.25 | 142% (inactive) and 79.4% (inactive) | 78.6% and 97.5% | 1.47 (inactive) | 0.88 | 1.29 | 0.749 (inactive) | 1.52 | 6530 | 8720 |
| C[C@]12CCC3c4ccc(O)cc4CCC3C1CC[C@@H]2OC(=O)CCC1CCCC1 (stereo not given in full) | 30.9 | -0.35 | -0.57 | 0.97 | 94.4 | -6.63 | – | 0.396 | 77.3% (inactive) and 37.9% (inactive) | 74.2% and 90.6% | 1.54 (inactive) | 0.83 | 1.27 | 1 (inactive) | 1.31 | 11300 | 11300 |
| C#C[C@]1(OC(C)=O)CCC2C3CCC4=CC(=O)CC[C@@H]4C3CC[C@@]21C (stereo not given in full) | 17.5 | 0.07 | 0.31 | 1.09 | 7.32 | 12.7 | – | 0.237 | 88.9% (inactive) and 45.6% (inactive) | 69.5% and 94.9% | 1.18 (inactive) | 1 | 1.17 | 0.881 (inactive) | 2.11 | 10900 | 12400 |
| CCCCC(=O)O[C@H]1CCC2C3CCc4cc(O)ccc4C3CC[C@@]21C (stereo not given in full) | 15.8 | -2.02 | 17.4 | 1.02 | 26.4 | 19.7 | – | 0.271 | 83% (inactive) and 44.1% (inactive) | 74.5% and 87.8% | 0.95 (inactive) | 0.89 | 0.84 | 0.938 (inactive) | 1.71 | 10200 | 10900 |
| C#C[C@]1(O)CCC2C3CCC4=C(CCC(=O)C4)C3CC[C@@]21C (stereo not given in full) | -10.6 | 0.8 | -0.46 | 1.11 | 55.6 | -10.2 | – | 0.537 | 73.4% (inactive) and 48.3% (inactive) | 71.3% and 92% | 1.12 (inactive) | 1.18 | 1.32 | 0.929 (inactive) | 1.51 | 11200 | 12100 |
| O=C1O[C@@H](CO)[C@H](O)[C@@H](O)[C@@H]1O | -15.4 | 1.29 | 7.61 | 0.98 | 50.7 | -5.06 | 2 | 1.09 | 176% (inactive) and 30.6% (inactive) | 83.8% and 96.7% | 1.05 (inactive) | 0.98 | 1.02 | 0.946 (inactive) | 2.61 | 12000 | 12600 |
| CC1(C)O[C@@H]2CC3C4C[C@H](F)C5=CC(=O)CC[C@]5(C)C4[C@@H](O)C[C@]3(C)[C@]2(C(=O)CO)O1 (stereo not given in full) | 6.64 | 1.49 | 7.14 | 1.08 | 66.7 | 17 | 2.5 | 0.898 | 151% (inactive) and 47.9% (inactive) | 68.8% and 102% | 1.21 (inactive) | 1.17 | 1.42 | 0.854 (inactive) | 2.6 | 7720 | 9050 |
